# About 2,000 (36%) of roughly 5,500 compounds were called active. Roughly 18% stayed inconclusive and do not appear here. The list shows a part of the results. Values without a mark were called inactive. No stated cut-off is given here; in the data, active means normalized growth mostly below about 0.91 (no sharp cut-off); inconclusive means no clear call, values can overlap the other calls; inactive means mostly above about 0.92.
# Assay: chemical genetic growth profiling, strain panel (AID 1159580);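 further: tested at 20 µM; growth read once vehicle control cultures reached saturation at 30 °C; 1 = growth at the plate median or of vehicle wells; lower values mean less growth of the strain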
# Details: growth OD
structure (smiles),measurement,setting,value
COC(=O)c1c(OC)cc2c(c1C)Oc1c(Cl)c(O)c(Cl)c(C)c1C(=O)O2,normalized growth,"S. cerevisiae deletion strains, locus YJR075W, strain HOC1, hits give low values",0.893
same,normalized growth,"S. cerevisiae deletion strains, locus YKL009W, strain mrt4, hits give low values",0.975
same,normalized growth,"S. cerevisiae deletion strains, locus YKL068W, hits give low values",0.976
same,normalized growth,"S. cerevisiae deletion strains, locus YKL085W, strain MDH1 (second series), hits give low values",0.979
same,normalized growth,"S. cerevisiae deletion strains, locus YKL085W, strain MDH1, hits give low values",0.979
same,normalized growth,"S. cerevisiae deletion strains, locus YKL160W, strain elf1, hits give low values",0.993
same,normalized growth,"S. cerevisiae deletion strains, locus YKL190W, strain CNB1, hits give low values",0.911 (active)
same,normalized growth,"S. cerevisiae deletion strains, locus YKR001C, strain vps1, hits give low values",0.949
same,normalized growth,"S. cerevisiae deletion strains, locus YKR026C, strain gcn3, hits give low values",0.977
same,normalized growth,"S. cerevisiae deletion strains, locus YKR091W, strain srl3, hits give low values",0.986
same,normalized growth,"S. cerevisiae deletion strains, locus YLL001W, strain dnm1, hits give low values",0.979
same,normalized growth,"S. cerevisiae deletion strains, locus YLL026W, hits give low values",0.983
same,normalized growth,"S. cerevisiae deletion strains, locus YLL041C, strain sdh2, hits give low values",0.978
same,normalized growth,"S. cerevisiae deletion strains, locus YLR027C, strain aat2, hits give low values",0.991
same,normalized growth,"S. cerevisiae deletion strains, locus YLR039C, strain RIC1, hits give low values",0.796
same,normalized growth,"S. cerevisiae deletion strains, locus YLR058C, strain SHM2, hits give low values",0.919
same,normalized growth,"S. cerevisiae deletion strains, locus YLR102C, strain apc9, hits give low values",0.927
same,normalized growth,"S. cerevisiae deletion strains, locus YLR113W, strain HOG1, hits give low values",0.968
same,normalized growth,"S. cerevisiae deletion strains, locus YLR221C, strain rsa3, hits give low values",0.982
same,normalized growth,"S. cerevisiae deletion strains, locus YLR258W, strain gsy2, hits give low values",0.992
same,normalized growth,"S. cerevisiae deletion strains, locus YLR262C, strain YPT6 (second series), hits give low values",0.927
same,normalized growth,"S. cerevisiae deletion strains, locus YLR262C, strain YPT6, hits give low values",0.795
same,normalized growth,"S. cerevisiae deletion strains, locus YLR268W, strain sec22, hits give low values",0.905
same,normalized growth,"S. cerevisiae deletion strains, locus YLR320W, strain mms22, hits give low values",0.964
same,normalized growth,"S. cerevisiae deletion strains, locus YLR330W, strain CHS5, hits give low values",0.929
same,normalized growth,"S. cerevisiae deletion strains, locus YLR342W, strain FKS1 (second series), hits give low values",0.927
same,normalized growth,"S. cerevisiae deletion strains, locus YLR342W, strain FKS1, hits give low values",0.986
same,normalized growth,"S. cerevisiae deletion strains, locus YLR357W, strain rsc2, hits give low values",1.05
same,normalized growth,"S. cerevisiae deletion strains, locus YLR370C, strain arc18, hits give low values",0.984
same,normalized growth,"S. cerevisiae deletion strains, locus YLR371W, strain rom2, hits give low values",0.976
same,normalized growth,"S. cerevisiae deletion strains, locus YLR384C, strain iki3, hits give low values",0.994
same,normalized growth,"S. cerevisiae deletion strains, locus YLR418C, strain cdc73, hits give low values",0.863
same,normalized growth,"S. cerevisiae deletion strains, locus YML016C, strain PPZ1, hits give low values",0.936
same,normalized growth,"S. cerevisiae deletion strains, locus YML032C, strain rad52, hits give low values",0.96
same,normalized growth,"S. cerevisiae deletion strains, locus YML120C, strain ndi1, hits give low values",0.973
same,normalized growth,"S. cerevisiae deletion strains, locus YML124C, strain tub3, hits give low values",0.945
same,normalized growth,"S. cerevisiae deletion strains, locus YMR058W, strain fet3, hits give low values",0.982
same,normalized growth,"S. cerevisiae deletion strains, locus YMR078C, strain ctf18, hits give low values",0.935
same,normalized growth,"S. cerevisiae deletion strains, locus YMR125W, strain sto1, hits give low values",1.01
same,normalized growth,"S. cerevisiae deletion strains, locus YMR129W, hits give low values",1.01
same,normalized growth,"S. cerevisiae deletion strains, locus YMR205C, strain PFK2, hits give low values",0.989
same,normalized growth,"S. cerevisiae deletion strains, locus YMR223W, strain ubp8, hits give low values",0.947
same,normalized growth,"S. cerevisiae deletion strains, locus YMR231W, strain pep5, hits give low values",0.993
same,normalized growth,"S. cerevisiae deletion strains, locus YMR263W, strain SAP30, hits give low values",0.882 (active)
same,normalized growth,"S. cerevisiae deletion strains, locus YMR307W, strain GAS1, hits give low values",0.869
same,normalized growth,"S. cerevisiae deletion strains, locus YNL067W, strain RPL9B, hits give low values",0.895
same,normalized growth,"S. cerevisiae deletion strains, locus YNL071W, strain lat1, hits give low values",0.982
same,normalized growth,"S. cerevisiae deletion strains, locus YNL128W, strain TEP1, hits give low values",0.89
same,normalized growth,"S. cerevisiae deletion strains, locus YNL153C, strain GIM3, hits give low values",0.909
same,normalized growth,"S. cerevisiae deletion strains, locus YNL183C, strain NPR1, hits give low values",0.9
same,normalized growth,"S. cerevisiae deletion strains, locus YNL209W, strain ssb2, hits give low values",0.996
same,normalized growth,"S. cerevisiae deletion strains, locus YNL233W, strain BNI4, hits give low values",0.938
same,normalized growth,"S. cerevisiae deletion strains, locus YNL248C, strain rpa49, hits give low values",1.02
same,normalized growth,"S. cerevisiae deletion strains, locus YNL250W, strain rad50, hits give low values",0.986
same,normalized growth,"S. cerevisiae deletion strains, locus YNL271C, strain bni1, hits give low values",0.985
same,normalized growth,"S. cerevisiae deletion strains, locus YNL298W, strain CLA4, hits give low values",0.977
same,normalized growth,"S. cerevisiae deletion strains, locus YNL307C, strain MCK1, hits give low values",0.838 (active)
same,normalized growth,"S. cerevisiae deletion strains, locus YNL322C, strain KRE1 (second series), hits give low values",0.997
same,normalized growth,"S. cerevisiae deletion strains, locus YNL322C, strain KRE1, hits give low values",0.937
same,normalized growth,"S. cerevisiae deletion strains, locus YNR049C, strain mso1, hits give low values",0.994
same,normalized growth,"S. cerevisiae deletion strains, locus YNR052C, strain pop2, hits give low values",0.948
same,normalized growth,"S. cerevisiae deletion strains, locus YOL006C, strain TOP1, hits give low values",0.757
same,normalized growth,"S. cerevisiae deletion strains, locus YOL012C, strain htz1",0.865
same,normalized growth,"S. cerevisiae deletion strains, locus YOL147C, strain pex11, hits give low values",0.946
same,normalized growth,"S. cerevisiae deletion strains, locus YOR001W, strain rrp6, hits give low values",1.01
same,normalized growth,"S. cerevisiae deletion strains, locus YOR061W, strain CKA2, hits give low values",0.892
same,normalized growth,"S. cerevisiae deletion strains, locus YOR069W, strain VPS5, hits give low values",0.953
same,normalized growth,"S. cerevisiae deletion strains, locus YOR070C, strain gyp1, hits give low values",0.984
same,normalized growth,"S. cerevisiae deletion strains, locus YOR080W, strain dia2, hits give low values",0.992
same,normalized growth,"S. cerevisiae deletion strains, locus YOR083W, strain WHI5, hits give low values",0.997
same,normalized growth,"S. cerevisiae deletion strains, locus YOR106W, strain vam3, hits give low values",1.01
same,normalized growth,"S. cerevisiae deletion strains, locus YOR136W, strain idh2, hits give low values",0.943
same,normalized growth,"S. cerevisiae deletion strains, locus YOR144C, strain elg1, hits give low values",0.947
same,normalized growth,"S. cerevisiae deletion strains, locus YOR184W, strain ser1, hits give low values",0.918
same,normalized growth,"S. cerevisiae deletion strains, locus YOR231W, strain MKK1, hits give low values",0.927
same,normalized growth,"S. cerevisiae deletion strains, locus YOR265W, strain rbl2, hits give low values",0.989
same,normalized growth,"S. cerevisiae deletion strains, locus YOR270C, strain vph1, hits give low values",0.927
same,normalized growth,"S. cerevisiae deletion strains, locus YOR290C, strain snf2, hits give low values",0.995
same,normalized growth,"S. cerevisiae deletion strains, locus YOR316C, strain cot1, hits give low values",0.933
same,normalized growth,"S. cerevisiae deletion strains, locus YPL051W, strain arl3, hits give low values",0.98
same,normalized growth,"S. cerevisiae deletion strains, locus YPL055C, strain LGE1, hits give low values",0.864
same,normalized growth,"S. cerevisiae deletion strains, locus YPL078C, strain atp4, hits give low values",0.982
same,normalized growth,"S. cerevisiae deletion strains, locus YPL106C, strain sse1, hits give low values",1.03
same,normalized growth,"S. cerevisiae deletion strains, locus YPL240C, strain hsp82, hits give low values",0.979
same,normalized growth,"S. cerevisiae deletion strains, locus YPL241C, strain CIN2, hits give low values",0.913 (active)
same,normalized growth,"S. cerevisiae deletion strains, locus YPL256C, strain CLN2, hits give low values",0.938
same,normalized growth,"S. cerevisiae deletion strains, locus YPR119W, strain clb2, hits give low values",0.937
same,normalized growth,"S. cerevisiae deletion strains, locus YPR141C, strain kar3, hits give low values",0.968
same,normalized growth,"S. cerevisiae deletion strains, locus YPR163C, strain tif3, hits give low values",0.901 (active)
same,normalized growth,"S. cerevisiae deletion strains, locus YPR167C, strain met16, hits give low values",0.927
same,normalized growth,"S. cerevisiae deletion strains, strain wtn01, hits give low values",0.936
same,normalized growth,"S. cerevisiae strains, strain wild type, hits give low values",0.915

# Reference: PubChem BioAssay AID1159580 (chemical genetic matrix, 2015)
